Results taken from PubChem BioAssay AID1159580 (chemical genetic matrix, 2015).
Values joined by “and” are separate entries in the source; they are usually repeats but may differ in a detail not shown here. Equal entries are not always repeated. The whole screen tested about 5,500 compounds, of which about 2,000 (36%) were called active. About 18% were inconclusive and are not listed. Cut-off read from the data, not from the text of the source: active = normalized growth mostly below about 0.91 (no sharp cut-off); inconclusive = no clear call, values can overlap the other calls; inactive = mostly above about 0.92. The list shows a part of the results.

Test: chemical genetic growth profiling, strain panel (AID 1159580);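 note: tested at 20 µM; growth read once vehicle control cultures reached saturation at 30 °C; 1 = growth at the plate median or of vehicle wells; lower values mean less growth of the strain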
Conditions: S. cerevisiae deletion strains, growth OD

Measured: normalized growth

CC(=O)O[C@H]1C[C@H](O[C@H]2[C@@H](O)C[C@H](O[C@H]3[C@@H](O)C[C@H](O[C@H]4CC[C@@]5(C)C(CCC6C5C[C@@H](O)[C@]5(C)[C@@H](C7=CC(=O)OC7)CC[C@]65O)C4)O[C@@H]3C)O[C@@H]2C)O[C@H](C)[C@H]1O[C@@H]1O[C@H](CO)[C@@H](O)[C@H](O)[C@H]1O (stereo not given in full)
inactive: locus YAL021C, strain ccr4, active compounds read low 1 | locus YAL026C, strain drs2, active compounds read low 0.996 | locus YAL030W, strain snc1, active compounds read low 1 | locus YBL061C, strain skt5, active compounds read low 0.991 | locus YBR009C, strain hhf1, active compounds read low 0.995 | locus YBR021W, strain FUR4, active compounds read low 1.02 | locus YBR023C, strain chs3, active compounds read low 0.999 | locus YBR171W, strain sec66, active compounds read low 0.995 | locus YBR229C, strain ROT2, active compounds read low 1.01 | locus YBR231C, strain swc5, active compounds read low 0.987 | locus YBR279W, strain paf1, active compounds read low 0.996 | locus YCL011C, strain gbp2, active compounds read low 1 | locus YCL016C, strain dcc1, active compounds read low 0.996 | locus YCL029C, strain bik1, active compounds read low 0.985 | locus YCL061C, strain MRC1, active compounds read low 0.999 | locus YCL069W, strain vba3, active compounds read low 0.993 | locus YCR088W, strain abp1, active compounds read low 0.989 | locus YDL005C, strain med2, active compounds read low 0.996 | locus YDL035C, strain GPR1, active compounds read low 1.03 | locus YDL040C, strain nat1, active compounds read low 0.994 | locus YDL074C, strain BRE1, active compounds read low 1.02 | locus YDL101C, strain DUN1, active compounds read low 1.02 | locus YDL134C, strain PPH21, active compounds read low 1.02 | locus YDL185W, strain tfp1, active compounds read low 1 | locus YDL192W, strain arf1, active compounds read low 1.01 | locus YDR001C, strain nth1, active compounds read low 0.994 | locus YDR069C, strain doa4, active compounds read low 0.988 | locus YDR101C, strain arx1, active compounds read low 0.983 | locus YDR137W, strain rgp1, active compounds read low 0.997 | locus YDR150W, strain NUM1, active compounds read low 1.01 | locus YDR159W, strain sac3, active compounds read low 0.981 | locus YDR162C, strain NBP2, active compounds read low 1.02 | locus YDR195W, strain ref2 0.961 | locus YDR297W, strain sur2, active compounds read low 0.994 | locus YDR318W, strain mcm21, active compounds read low 0.989 | locus YDR334W, strain swr1, active compounds read low 0.999 | locus YDR335W, strain msn5, active compounds read low 1 | locus YDR388W, active compounds read low 0.989 | locus YDR392W, strain spt3, active compounds read low 0.979 | locus YDR502C, strain sam2, active compounds read low 1.01 | locus YEL003W, strain gim4, active compounds read low 0.995 | locus YEL037C, strain rad23, active compounds read low 0.999 | locus YEL061C, strain CIN8 (second series), active compounds read low 0.99 | locus YEL061C, strain CIN8, active compounds read low 1.01 | locus YER015W, strain faa2, active compounds read low 0.994 | locus YER016W, strain bim1, active compounds read low 0.993 | locus YER110C, active compounds read low 0.984 | locus YER111C, strain swi4, active compounds read low 0.997 | locus YER155C, strain BEM2 (second series), active compounds read low 1.01 | locus YER155C, strain BEM2, active compounds read low 1 | locus YER167W, strain BCK2, active compounds read low 1.01 | locus YFR010W, strain ubp6, active compounds read low 0.994 | locus YGL078C, strain dbp3, active compounds read low 1.01 | locus YGL086W, strain mad1, active compounds read low 0.998 | locus YGL167C, strain pmr1, active compounds read low 1 | locus YGL173C, strain kem1, active compounds read low 1 | locus YGL227W, strain vid30, active compounds read low 0.987 | locus YGL240W, strain doc1, active compounds read low 0.995 | locus YGL248W, strain PDE1, active compounds read low 1.01 | locus YGL253W, strain hxk2, active compounds read low 0.997 | locus YGR078C, strain PAC10, active compounds read low 1 | locus YGR135W, strain pre9, active compounds read low 1.01 | locus YGR229C, strain SMI1, active compounds read low 1.02 | locus YGR252W, strain gcn5, active compounds read low 1.17 | locus YHR013C, strain ard1, active compounds read low 0.969 | locus YHR027C, strain rpn1, active compounds read low 0.999 | locus YHR030C, strain SLT2, active compounds read low 1 and 0.975 | locus YHR079C, strain IRE1, active compounds read low 0.966 | locus YHR094C, strain hxt1, active compounds read low 0.973 | locus YHR129C, strain ARP1, active compounds read low 1.01 | locus YHR142W, strain chs7, active compounds read low 0.996 | locus YHR200W, strain rpn10, active compounds read low 1 | locus YIL066C, strain RNR3, active compounds read low 1.01 | locus YIL073C, strain SPO22, active compounds read low 1.08 | locus YIL125W, strain kgd1, active compounds read low 1 | locus YIR030C, strain dcg1, active compounds read low 0.988 | locus YJL092W, strain hpr5, active compounds read low 1 | locus YJL095W, strain BCK1 (second series), active compounds read low 0.998 | locus YJL095W, strain BCK1, active compounds read low 1 and 0.977 | locus YJL115W, strain asf1, active compounds read low 0.996 | locus YJL129C, strain trk1, active compounds read low 0.998 | locus YJL134W, strain LCB3, active compounds read low 1.01 | locus YJL154C, strain vps35, active compounds read low 0.993 | locus YJL164C, strain tpk1, active compounds read low 1.01 | locus YJL166W, strain qcr8, active compounds read low 1 | locus YJL168C, strain set2, active compounds read low 0.982 | locus YJL187C, strain SWE1 (second series), active compounds read low 1.01 | locus YJL187C, strain SWE1, active compounds read low 0.995 | locus YJR043C, strain POL32, active compounds read low 0.999 | locus YJR066W, strain TOR1, active compounds read low 0.933
